High-throughput results deposited in PubChem BioAssay by National Center for Advancing Translational Sciences (NCATS).
Shown are actives, neighbours in structure and some others; about 2.1% of the full set was active somewhere.
D2 ag-1 – HTS Assay for Allosteric Agonists of the Human D2 Dopamine Receptor: Primary Screen for Agonists. AID 485358, 2010. 340,000 compounds, 0.53% hits. HEK293 T-REx D2 cells, calcium flux agonist mode. activation, % at 2 µM. D(2) dopamine receptor (Homo sapiens), P14416;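 active = activation over 3 SD above normal in the single-dose calcium agonist read, cut at about 30% in these data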
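Agonism scored from kinetic calcium signal (1 read/sec, 180 s) following compound pin transfer, after a 10 s baseline. Cells: HEK293 Trex line expressing inducible D2 receptor coupled to calcium, dye-loaded after overnight culture at 30 C.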
D2 antagonist – HTS Assay for Allosteric Antagonists of the Human D2 Dopamine Receptor: Primary Screen for Antagonists. HEK293 TREx D2 cells, calcium flux, dopamine EC80. inhibition, % at 10 µM. 340,000 compounds, 2% hits. D(2) dopamine receptor (Homo sapiens), P14416; in the data active = inhibition above about 30%; inactive = below that, where a call was filed
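Compounds are added to dye-loaded, induced HEK293 T-REx cells coupled to calcium release via D2; after a 3 min kinetic read an EC80 dopamine stimulus is given and fluorescence is recorded for 3 more min.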
LDHA block – qHTS assay for inhibitors of human lactate dehydrogenase. L-lactate dehydrogenase A chain (Homo sapiens), P00338. purified LDHA, NADH/diaphorase-resazurin fluorescence; active compounds read low. activity change, % (values are at about 110 or 230 µM). 480,000 compounds, 0.15% hits. AID 1347041, 2019; in the data active = activity change below about -30%; inconclusive = mostly about -25% to -30%
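Human LDH5 (2 nM) was incubated with 0.06 mM NADH and 0.2 mM pyruvate for 5 min at room temperature in Tris pH 7.4. Remaining NADH was coupled through diaphorase/resazurin, and resorufin fluorescence was read at 0 and 20 min.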
D2 PAM-1 – HTS Assay for Positive Allosteric Modulators of the Human D2 Dopamine Receptor: Primary Screen for Potentiators; HEK293 T-REx D2, calcium flux, EC20 dopamine potentiation; potentiation, % at 10 µM; 340,000 compounds, 0.34% hits; AID 485347, 2010;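 active = potentiation over 3 SD above the plate norm, cut at about 30% in these data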
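Primary screen. Calcium kinetics in induced HEK293 T-REx D2 cells: compound pre-addition 180 s, EC20 dopamine, 180 s more.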
D2 ag-2 – Beta-Arrestin HTS for Positive Allosteric Modulators of the Human D2 Dopamine Receptor: Agonists. activation, % (test concentration not listed). DiscoveRx PathHunter D2 beta-arrestin, luminescence, 90 min; 100% = 57 uM dopamine signal. D(2) dopamine receptor (Homo sapiens), P14416. AID 624465, 2012. 360,000 compounds, 0.084% hits; in the data active = activation above about 40%; inconclusive = between about 15% and that limit
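Agonist mode: compounds alone added to overnight-plated D2 PathHunter cells for 90 min at 37 C, with 57 uM final dopamine (EC100) defining full response. Beta-arrestin recruitment detected by chemiluminescent reagent, read after 1 h at ambient temperature.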
D2 PAM-2 – Beta-Arrestin HTS for Positive Allosteric Modulators of the Human D2 Dopamine Receptor: Potentiators; AID 624464, 2012; 360,000 compounds, 0.23% hits; DiscoveRx D2 beta-arrestin cells, luminescence, 90 min; 100% = 57 uM dopamine signal; potentiation, % (concentration not given with the values); in the data active = potentiation above about 50%; inconclusive = mostly about 30% to 49%
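D2 cells co-treated with compound plus 50 nM dopamine (EC20) for 90 min at 37 deg C to detect potentiation. Beta-arrestin recruitment was read as enzyme-fragment luminescence after 1 h at ambient temperature. Full response was set by 57 uM dopamine.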
D3 ag – qHTS of D3 Dopamine Receptor Agonist: D3 Dopamine Receptor B-arrestin Agonist Confirmatory Assay. shares compounds with D2 ag-1. DiscoveRx D3 beta-arrestin cells, luminescence, 90 min. Potency, µM (highest dose often 76.9 µM), most hits filed as activators. 2,300 compounds, 4% hits. AID 720506, 2013; also: nearly all actives have a fitted effect of over 70% in size
Target sequence (P35462 whole entry, looked up): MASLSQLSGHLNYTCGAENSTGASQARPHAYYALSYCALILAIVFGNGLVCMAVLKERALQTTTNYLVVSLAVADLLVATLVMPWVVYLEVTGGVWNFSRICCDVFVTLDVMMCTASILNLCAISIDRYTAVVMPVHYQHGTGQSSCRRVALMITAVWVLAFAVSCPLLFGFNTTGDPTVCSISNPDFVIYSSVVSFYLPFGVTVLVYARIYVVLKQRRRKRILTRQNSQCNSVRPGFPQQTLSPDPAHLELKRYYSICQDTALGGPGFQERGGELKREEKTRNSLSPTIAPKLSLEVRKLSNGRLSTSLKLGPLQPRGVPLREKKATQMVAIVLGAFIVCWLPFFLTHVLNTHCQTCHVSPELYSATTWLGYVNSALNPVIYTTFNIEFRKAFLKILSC
D2 ag-3 – qHTS of D3 Dopamine Receptor Agonist: D2 Dopamine Receptor B-arrestin Agonist Counterscreen; shares compounds with D2 ag-1; DiscoveRx PathHunter D2 beta-arrestin, luminescence, 90 min; response scale: percent relative to full dopamine signal; Potency, µM (doses to about 76.9 µM), usual class: activators; 2,300 compounds, 5.9% hits; also: nearly all actives have a fitted effect of over 70% in size
A number is an active result; . = inactive; ? = inconclusive; / = not tested or not shown. Unless noted, calls follow the shape of the dose curve; as a rule, active = well fitted activation curve with a large enough effect; inconclusive = small, poorly fitted or top-dose-only effect; inactive = flat fitted curve, though single readings scatter.

SMILES	D2 ag-1	D2 antagonist	LDHA block	D2 PAM-1	D2 ag-2	D2 PAM-2	D3 ag	D2 ag-3
CCOc1ccc(NC(=S)NC(=O)c2c(Br)cnn2C)c([N+](=O)[O-])c1	47.8	.	.	.	.	.	.	.
Cc1cc(Br)cc(/C=N/NC(=O)c2ccc3c(c2)OCO3)c1O	.	.	.	.	.	.	/	/
Cc1[nH]nc2c1C(c1cccs1)C1=C(CC(C)(C)CC1=O)N2 (stereo not drawn)	35.6	30.2	.	.	.	.	.	.
COc1ccccc1C(=O)NCCN1CCN(c2ccccc2)CC1	71.9	82.5	.	.	?	?	?	?
C[C@@H](CN1CCC(Cc2ccccc2)CC1)[C@@H](O)c1ccc(O)cc1	/	/	.	/	.	.	.	.
O=C(CNC(=O)c1ccco1)NCC(=O)OCc1c(F)cccc1Cl	.	.	.	.	.	.	/	/
O=C(C1CCCN(Cc2cccnc2)C1)N1CCCCC1 (stereo not drawn)	.	.	-36	.	.	.	.	.
Cn1c(=O)c2sccc2n2c(CCCC(=O)NCc3cccnc3)nnc12	.	.	.	.	.	.	/	/
CCOC(=O)Cc1cc(=O)n2[nH]c(NCc3ccc(OC)cc3)nc2n1	/	/	.	/	/	/	/	/
Cc1ccc(-n2cc(CNCCc3cscn3)c(-c3ccc(F)cc3)n2)cc1	.	.	.	.	.	.	/	/
CCCCn1c(N2CCCC2)nc2c1c(=O)[nH]c(=O)n2C	.	.	.	.	.	.	/	/
O=C(c1ccc(N2CCCC2=O)cc1)N1CCN(c2ccccc2F)CC1	55.1	.	.	.	.	.	?	.
O=C(Nc1ccnn1C1CCN(CCCc2ccccc2)CC1)c1ccccc1Cl	80	88	.	.	?	.	.	?
CCC(C(=O)N1CCN(Cc2ccc3c(c2)OCO3)CC1)n1c(=O)[nH]c2ccccc2c1=O (stereo not drawn)	46	.	.	.	.	.	.	.
CN(C)S(=O)(=O)c1ccc(Cl)c(NC(=O)CN2CCN(c3ccccn3)CC2)c1	69	.	.	.	?	.	?	32µM
O=C(CSc1ncccn1)Nc1cccc2ccccc12	.	.	.	.	.	.	.	.
COC1CCCCC1NS(=O)(=O)c1ccccc1 (stereo not drawn)	.	.	.	.	.	.	/	/
COc1ccc(OCC(O)CN2CCN(c3ncccn3)CC2)cc1 (stereo not drawn)	70	62	.	.	?	.	?	?
O=C(CN1CCc2ccccc2C1)NC1CCCC1	.	.	.	.	.	.	.	.
Nc1nc(Nc2ccc(Br)cc2)sc1C(=O)c1cccc(Br)c1	/	/	.	/	/	/	/	/
COc1ccc(OC)c(S(=O)(=O)NCc2cn3ccsc3n2)c1	.	.	.	.	.	.	.	.
COc1ccc(S(=O)(=O)N2CCC(N3CCN(c4ccccc4)CC3)CC2)cc1	73.5	61.4	/	.	/	/	.	?
COc1ccccc1OCCCCN1CCCCC1	/	/	.	.	.	.	/	/
O=C(N1CCN(c2nc(-c3ccccc3)c3ccccc3n2)CC1)C(F)(F)F	/	/	.	/	/	/	/	/
O=C(NCCN1CCN(c2cccc(Cl)c2)CC1)c1ccc(CSc2nc3ccncc3[nH]2)cc1	45.9	86.2	.	.	.	.	22.4µM	?
SMILES	D2 ag-1	D2 antagonist	LDHA block	D2 PAM-1	D2 ag-2	D2 PAM-2	D3 ag	D2 ag-3
Cc1nc2sccn2c(=O)c1S(=O)(=O)N1CCN(c2ccc(F)cc2)CC1	.	.	.	.	.	.	/	/
CCOC(=O)Cc1cc(=O)n2[nH]c(C)c(-c3ccc(Cl)cc3)c2n1	.	.	.	.	.	.	/	/
COc1ccccc1OCCNC(=O)CCNC(=O)c1ccccc1OC	.	.	.	.	.	.	.	.
O=C(Cn1nc(C(=O)O)c2ccccc2c1=O)Nc1ccc(F)c(Cl)c1	/	/	.	/	/	/	/	/
COc1ccc(C(=O)CN2CCN(c3ncccn3)CC2)cc1	80	39	.	.	.	.	.	.
COc1ccc(N2CCN(CC(O)COc3ccc(C(C)(C)C)cc3)CC2)cc1 (stereo not drawn)	.	/	.	.	/	/	/	/
COc1ccc(NC(=O)C2CCCN(CCCc3ccccc3)C2)cc1OCC(C)C (stereo not drawn)	74.5	79.7	.	.	.	.	.	?
CCN(CC)C(=O)C1CCN(C(=O)Cn2ccc3ccc(Cl)cc32)CC1	/	/	.	/	/	/	/	/
CC(O)CSc1nc2c(c(=O)n(C)c(=O)n2C)n1Cc1ccc(Cl)cc1 (stereo not drawn)	/	/	.	/	/	/	/	/
CCOC(=O)Cn1nnnc1CN(Cc1ccc(OC)cc1)Cc1cc2cc(CC)ccc2[nH]c1=O	.	.	.	.	.	.	.	.
Cc1ccc2c(COC(=O)CCc3ccc4c(c3)OCO4)cc(=O)oc2c1	/	/	.	/	/	/	/	/
O=C1CC(C(=O)Nc2ccccc2)N=C(N2CCOCC2)N1 (stereo not drawn)	.	.	.	.	.	.	/	/
Cc1nc(-c2ccc(F)cc2)c(CC(=O)N(C)CC(=O)Nc2ccccc2Br)s1	.	.	.	.	.	.	/	/
CCOC(=O)c1ccc(N2CN(CCc3ccccc3)CNC2=S)cc1	.	.	.	.	.	.	.	.
N#Cc1ccc(NC(=O)COC(=O)CCNS(=O)(=O)c2ccccc2)cc1	.	.	.	.	.	.	/	/
CC(=O)C(Cc1ccccc1)NC(=O)CN1CCc2ccccc2C1 (stereo not drawn)	.	.	.	.	.	.	/	/
O=C(c1cccc2ccccc12)N1CCC(N2CCN(c3ccccc3)CC2)CC1	77	75	.	.	.	.	1.4µM	?
OC1(CNCc2ccccc2)C2CC3CC(C2)CC1C3 (stereo not drawn)	49	56	.	.	.	.	.	.
